# Measured values from PubChem BioAssay (NCATS).
# Where “and” joins values, the source holds several entries; their conditions need not be identical. Equal entries are not always repeated. A number with no mark means an inactive call. Results filed as inconclusive are left out. Where a call stands in place of a potency, no number is given. Calls of active or inactive are those of the source. Calls come from the whole dose curve; as a rule, active = well fitted curve in the direction sought with a large enough effect; inconclusive = small, poorly fitted or top-dose-only effect, or another doubt; inactive = no such curve, though single readings can be large; an effect the other way counts as inactive or inconclusive.
# Experiments:
# [1] = Cell Viability - Renal Proximal Tubule (AID 545); details: renal proximal tubule cells viability, primary cells of rat origin; at 91.7 µM (top of the series); note: nearly all actives have a fitted effect of over 40% in size
# In short: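 Rat renal proximal tubule primary cells, 1000/well, exposed to compounds for 40 hr at 37 °C in complete medium; cellular ATP read by CellTiter-Glo luminescence. AC50 from concentration-response fitted with standard Hill equation.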
# [2] = Cellular Toxicity (caspase-3) Jurkat (AID 655); details: Jurkat caspase-3 activation, luminescence, DMSO = 0%, tamoxifen = 100%; at 92.2 µM (top of the series);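 note: cells exposed to compound for 16 h at 37 °C before reading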
# In short: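 Jurkat cells (5000/well) in complete medium exposed 16 h at 37 C; caspase-3/7 activity read by Caspase-Glo luminescence after 20 min at room temperature. Normalized to DMSO and 100 uM tamoxifen; AC50 from Hill fits.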
# [3] = Cell Viability - LYMP2-001 (AID 921); note: nearly all actives have a fitted effect of over 70% in size; note: potency is the fitted concentration of half-maximal effect
# In short: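 Human lymphoblastoid LYMP2-001 cells, 2500 per well, in complete medium, treated 24 h at 37 C. Viability from cellular ATP by CellTiter-Glo luminescence; AC50 from Hill-equation fits of qHTS concentration-response.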
# [4] = MultiTox-Fluor Cytotoxicity Assay - LYMP1-002 - Live Cells (AID 955);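 note: cells exposed to compound for 16 hours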; note: potency is the fitted concentration of half-maximal effect
# In short: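 Read-out is live-cell protease activity (cell-permeant GF-AFC substrate, fluorescence Ex/Em=405/510), where a decrease indicates acute toxicity. Human lymphoblastoid cells were treated 16 hours at 37 C in a concentration series, and AC50 values came from standard Hill modelling.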
# [5] = MultiTox-Fluor Cytotoxicity Assay - LYMP1-003 - Dead Cells (AID 961); note: nearly all actives have a fitted effect of over 70% in size; note: potency is the fitted concentration of half-maximal effect
# In short: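 LYMP1-003 lymphoblastoid, 2500 cells/well, 5 hr settle then 16 hr cpd at 37 C; MultiTox-Fluor reagent 60 min RT; Ex/Em 485/520 dead-cell signal; norm. DMSO = 0%, 15 uM tetraoctylammonium bromide = 100%; Hill AC50.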
# [6] = Cell Viability - LYMP1-003 - Assay at 24 hr (AID 963); note: potency is the fitted concentration of half-maximal effect
# In short: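 Cells seeded at 2500/well, 5 hr at 37 C; compounds added; 24 hr at 37 C; CellTiter-Glo added, 30 min room temperature; luminescence read. Decrease in ATP taken as cytotoxicity, AC50 from Hill modelling.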
# [7] = Cell Viability - LYMP2-003 (AID 965);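 note: cells exposed to compounds for 24 h before reading; nearly all actives have a fitted effect of over 50% in size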; note: potency is the fitted concentration of half-maximal effect
# In short: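 Human lymphoblastoid LYMP2-003 cells, 2500/well, exposed to compounds for 24 h at 37 C in complete medium. Viability read as intracellular ATP by CellTiter-Glo luminescence; AC50 from Hill-equation fits of qHTS concentration-response data.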
# [8] = Cell Viability - LYMP2-005 (AID 967); note: potency is the fitted concentration of half-maximal effect
# In short: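 Human lymphoblastoid LYMP2-005 cells, 2,500 per well in complete medium, rested 5 h at 37C then compound-treated 24 h at 37C. Intracellular ATP read by CellTiter-Glo luminescence after 30 min at room temperature; AC50 from Hill-equation fits of concentration-response data.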
# [9] = Cell Viability - LYMP2-009 (AID 968); note: nearly all actives have a fitted effect of over 55% in size; note: potency is the fitted concentration of half-maximal effect
# [10] = Cell Viability - LYMP2-015 (AID 971); note: nearly all actives have a fitted effect of over 55% in size; note: potency is the fitted concentration of half-maximal effect
# In short: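 Luminescent ATP read-out (CellTiter-Glo) served as the viability measure after lymphoblastoid cells were exposed to compounds for 24 hours at 37 C. Concentration-response data were fitted with the Hill equation to give AC50.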
# [11] = Cell Viability - LYMP2-021 (AID 974);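 note: compound exposure lasts 24 hours at 37 °C; nearly all actives have a fitted effect of over 55% in size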; note: potency is the fitted concentration of half-maximal effect
# In short: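 Plate 2500 lymphoblastoid cells per well and incubate 5 hr at 37 C. Add compounds over a concentration range and incubate 24 hr at 37 C. Add CellTiter-Glo, wait 30 min at room temperature, read luminescence.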
# [12] = Cell Viability - LYMP2-023 (AID 975); note: nearly all actives have a fitted effect of over 55% in size; note: potency is the fitted concentration of half-maximal effect;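 for activity change, negative = cytotoxicity: cellular ATP measured by luciferase luminescence as viability proxy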
# In short: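 2500 cells/well, 5 hr 37 C; cpd 24 hr 37 C; CellTiter-Glo, 30 min RT; luminescence. qHTS conc-response, Hill fit -> AC50. Pos ctrl tetraoctylammonium bromide.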
# [13] = Cell Viability - LYMP2-025 (AID 976); note: potency is the fitted concentration of half-maximal effect
# In short: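 Seed 2500 LYMP2-025 cells/well; 5 hr at 37 C; add compound; 24 hr at 37 C; add CellTiter-Glo; 30 min RT; read luminescence. AC50 from Hill-modelled concentration-response.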
# [14] = Cell Viability - LYMP2-002 (AID 977);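 note: compound exposure lasted 24 h at 37 °C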; note: potency is the fitted concentration of half-maximal effect
# In short: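 Human lymphoblastoid LYMP2-002 cells, 2500 per well, exposed to compounds for 24 h at 37 C in complete medium; viability read as intracellular ATP by CellTiter-Glo luminescence, AC50 from Hill fits.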
# [15] = Cell Viability - LYMP2-006 (AID 978); note: nearly all actives have a fitted effect of over 60% in size; note: potency is the fitted concentration of half-maximal effect
# In short: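 Human lymphoblastoid cells (LYMP2-006), 2500/well in complete medium, were treated with compound for 24 hr at 37 C. Cellular ATP was read by CellTiter-Glo luminescence after 30 min, and AC50 values came from Hill-equation fits of concentration-response data.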
# [16] = Cell Viability - LYMP2-008 (AID 980); note: nearly all actives have a fitted effect of over 60% in size; note: potency is the fitted concentration of half-maximal effect
# In short: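 qHTS, human lymphoblastoid line, 2500 cells/well; 5 hr preincubation, 24 hr compound, 37 C. CellTiter-Glo ATP luminescence. AC50 via Hill equation. Tetraoctylammonium bromide positive control.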
# [17] = Cell Viability - LYMP2-014 (AID 983); note: nearly all actives have a fitted effect of over 50% in size; note: potency is the fitted concentration of half-maximal effect
# In short: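 Luminescent ATP signal (CellTiter-Glo, 30 min at room temperature) serves as the viability read-out after 24 hr compound exposure at 37 C. Cells were seeded at 2500 per well and settled 5 hr beforehand.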
# [18] = Cell Viability - LYMP2-026 (AID 989); note: nearly all actives have a fitted effect of over 50% in size; note: potency is the fitted concentration of half-maximal effect
# In short: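 Luminescent ATP signal (CellTiter-Glo, 30 min room temperature) measures viable lymphoblastoid cells after 24 hr compound treatment at 37 C. Decreased ATP reflects acute toxicity; AC50 values come from Hill-equation modeling.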
# [19] = Cell Viability - LYMP1-002 - Assay at 24 hr (AID 993); note: potency is the fitted concentration of half-maximal effect
# In short: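 Cells plated 2500/well, 5 hr 37 C; compounds added, 24 hr 37 C; CellTiter-Glo added, 30 min RT; luminescence read. Tetraoctylammonium bromide positive control. Hill-equation AC50.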
# [20] = Cell Viability - LYMP1-002 - Assay at 40 hr (AID 994); note: nearly all actives have a fitted effect of over 60% in size; note: potency is the fitted concentration of half-maximal effect
# In short: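 Luminescent ATP signal served as the viability readout, with decreases taken as toxicity. Cells were treated with compounds across a concentration range for 40 hours at 37 C, and AC50 values came from standard Hill modeling.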
SMILES,"activity change, negative = cytotoxicity [1]",caspase-3 activation [2],Potency [3],Potency [4],Potency [5],Potency [6],Potency [7],Potency [8],Potency [9],Potency [10],Potency [11],Potency [12],Potency [13],Potency [14],Potency [15],Potency [16],Potency [17],Potency [18],Potency [19],Potency [20]
CCO[Si](CCCN)(OCC)OCC,-12%,1.79%,inactive,inactive,inactive,inactive,inactive,inactive,inactive,inactive,inactive,inactive,inactive,inactive,inactive,inactive,inactive,inactive,inactive,inactive
CCCCCCCCO,-1.75%,-0.397%,inactive,inactive,inactive,inactive,inactive,–,inactive,inactive,inactive,inactive,inactive,inactive,inactive,inactive,inactive,inactive,inactive,inactive
CCC(O)OC(O)CC (stereo not given),-7.55% and -1.85%,0.389% and 0.685%,inactive,inactive,inactive,inactive,inactive,inactive,inactive,inactive,inactive,inactive,inactive,inactive,inactive,inactive,inactive,inactive,inactive,inactive
c1ccc2c(c1)c1cccc3ccc4cccc2c4c31,-12.3%,0.0871%,inactive,inactive,inactive,inactive,inactive,inactive,inactive,inactive,inactive,inactive,inactive,inactive,inactive,inactive,inactive,inactive,inactive,inactive
Cc1cccc([N+](=O)[O-])c1C,0.624%,0.0783%,inactive,inactive,inactive,inactive,inactive,inactive,inactive,inactive,inactive,inactive,inactive,inactive,inactive,inactive,inactive,inactive,inactive,inactive
Cc1c(N=C=O)cccc1N=C=O,6.1%,-0.0166%,inactive,inactive,inactive,inactive,inactive,inactive,inactive,inactive,inactive,inactive,inactive,inactive,inactive,inactive,inactive,inactive,inactive,inactive
COC(=O)c1ccc(C)cc1,-5.83%,0.483%,inactive,inactive,inactive,inactive,inactive,inactive,inactive,inactive,inactive,inactive,inactive,inactive,inactive,inactive,inactive,inactive,inactive,inactive
C=CCOC(=O)c1ccccc1C(=O)OCC=C,-7.06%,-1.58%,inactive,inactive,inactive,inactive,inactive,inactive,inactive,inactive,inactive,inactive,inactive,inactive,inactive,inactive,inactive,inactive,inactive,inactive
C=CC(=O)OCCOCCOCCOCCOC(=O)C=C,-95.5% (active) and -108% (active),–,15.8 µM (active),12.6 µM (active) and 15.8 µM (active),20 µM (active) and 25.1 µM (active),31.6 µM (active) and 39.8 µM (active),12.6 µM (active) and 15.8 µM (active),10 µM (active) and 15.8 µM (active),15.8 µM (active),25.1 µM (active) and 20 µM (active),15.8 µM (active),25.1 µM (active) and 31.6 µM (active),25.1 µM (active),15.8 µM (active) and 25.1 µM (active),25.1 µM (active),25.1 µM (active),20 µM (active) and 25.1 µM (active),15.8 µM (active) and 20 µM (active),25.1 µM (active),20 µM (active) and 25.1 µM (active)
CN(C)C=O,-1.87% and 6.39%,2.75% and 2.81%,inactive,inactive,inactive,inactive,inactive,inactive,inactive,inactive,inactive,inactive,inactive,inactive,inactive,inactive,inactive,inactive,inactive,inactive
C1OCOCO1,-10.6%,2.97%,inactive,inactive,inactive,inactive,inactive,inactive,inactive,inactive,inactive,inactive,inactive,inactive,inactive,inactive,inactive,inactive,inactive,inactive
OCCNCCO,-1.22%,2.36%,inactive,inactive,inactive,inactive,inactive,inactive,inactive,inactive,inactive,inactive,inactive,inactive,inactive,inactive,inactive,inactive,inactive,inactive
CCCN(CCC)C(=O)SCC,6.23%,2.52%,inactive,inactive,inactive,inactive,inactive,inactive,inactive,inactive,inactive,inactive,inactive,inactive,inactive,inactive,inactive,inactive,inactive,inactive
ClCCCl,-0.883%,2.03%,inactive,inactive,inactive,inactive,inactive,inactive,inactive,inactive,inactive,inactive,inactive,inactive,inactive,inactive,inactive,inactive,inactive,inactive
Cc1ccccc1C,-2.71% and -0.376%,3.87% and 7.19%,inactive,inactive,inactive,inactive,inactive,inactive,inactive,inactive,inactive,inactive,inactive,inactive,inactive,inactive,inactive,inactive,inactive,inactive
O=NO,-3.27% and -5.21%,-1.69% and 0.278%,inactive,inactive,inactive,inactive,inactive,inactive,inactive,inactive,inactive,inactive,inactive,inactive,inactive,inactive,inactive,inactive,inactive,inactive
CC1=CC(C)(C)Nc2ccccc21,-6.6% and -0.974%,-0.184% and 0.591%,inactive,inactive,inactive,inactive,inactive,inactive,inactive,inactive,inactive,inactive,inactive,inactive,inactive,inactive,inactive,inactive,inactive,inactive
S=C1NC=NC2N=CNC12 (stereo not given),–,20.1%,inactive,inactive,inactive,–,–,inactive,–,inactive,–,–,–,inactive,inactive,–,–,–,–,–
O=[N+]([O-])c1cccc(Cl)c1Cl,-2.04%,1.08%,inactive,inactive,inactive,inactive,inactive,inactive,inactive,inactive,inactive,inactive,inactive,inactive,inactive,inactive,inactive,inactive,inactive,inactive
C/C=C\c1ccc(OC)cc1,-7.43%,-0.717%,inactive,inactive,inactive,inactive,inactive,inactive,inactive,inactive,inactive,inactive,inactive,inactive,inactive,inactive,inactive,inactive,inactive,inactive
CCC(C)c1ccccc1O (stereo not given),2.94% and 2.27%,0.687% and -0.479%,inactive,inactive,inactive,inactive,inactive,inactive,inactive,inactive,inactive,inactive,inactive,inactive,inactive,inactive,inactive,inactive,inactive,inactive
COC(=O)c1ccc(C=O)cc1,-14.2%,13.7%,inactive,inactive,inactive,inactive,inactive,inactive,inactive,inactive,inactive,inactive,inactive,inactive,inactive,inactive,inactive,inactive,inactive,inactive
O=C(O)CC(C(=O)O)C(CC(=O)O)C(=O)O (stereo not given),-9.72%,-0.624%,inactive,inactive,inactive,inactive,inactive,inactive,inactive,inactive,inactive,inactive,inactive,inactive,inactive,inactive,inactive,inactive,inactive,inactive
Nc1ccc(S(=O)(=O)O)cc1,-9.81%,0.897%,inactive,inactive,inactive,inactive,inactive,inactive,inactive,inactive,inactive,inactive,inactive,inactive,inactive,inactive,inactive,inactive,inactive,inactive
CC(=O)OC/C=C(\C)CCC=C(C)C,3.05%,1.05%,–,inactive,inactive,inactive,inactive,inactive,inactive,inactive,inactive,inactive,inactive,inactive,inactive,inactive,inactive,inactive,inactive,inactive
COC(=O)CCCCC(=O)OC,5.83%,2.55%,inactive,inactive,inactive,inactive,inactive,inactive,inactive,inactive,inactive,inactive,inactive,inactive,inactive,inactive,inactive,inactive,inactive,inactive
